Screening data: PubChem, Broad Institute
EZH2 inh: EZH2/PRC2 methyltransferase inhibitors, primary screen, biochemical, DELFIA time-resolved fluorescence, single point | PRC2 H3K27 methylation, DELFIA TRF, 1 h | inhibition, % at 12.5 µM | 0.35% of 57,000 active | AID 651548, 2012;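 active = mean inhibition of replicates at least 50% and every single replicate also reaching 50%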;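 also: dimethyl H3K27 on biotinylated H3 21-44 peptide detected by antibody; plate controls were median neutral control wells for no effect and median positive control wells for full effect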
Numbers without * were called inactive. This is one part of a sample in which hits are shown more often than they occur.

SMILES	EZH2 inh
Cc1ccnc(NC(c2ccccc2[N+](=O)[O-])c2ccc3ccc(C)nc3c2O)c1 (stereo not drawn)	-15
COc1cc2cc(c1Cl)N(C)C(=O)CC(OC(=O)C(C)C)C1(C)OC1C(C)C1CC(O)(NC(=O)O1)C(OC)/C=C/C=C(/C)C2 (stereo not drawn)	6
CC(CCc1ccc(O)cc1)O[C@@H]1O[C@H](CO[C@H]2OC[C@](O)(CO)[C@H]2O)[C@@H](O)[C@H](O)[C@H]1O (stereo partly drawn)	94*
N#CC(O[C@@H]1O[C@H](CO)[C@@H](O)[C@H](O)[C@H]1O)c1ccccc1 (stereo partly drawn)	97*
CCCCC/C=C\C/C=C\C/C=C\C/C=C\CCCC(=O)NCC(=O)O	3
Fc1ccc(Sc2c(F)c(F)nc(N3CCNCC3)c2F)cc1	-10
Cc1c(O)c(C(=O)O)c(O)c2c1[C@H](C)[C@@H](C)OC2=O	-26
O=c1ccc2cc(OC3O[C@H](CO)[C@@H](O)[C@H](O)[C@H]3O)c(O)cc2o1 (stereo partly drawn)	18
C=CC1CN2CCC1CC2C(OC(=O)c1ccco1)c1ccnc2ccccc12 (stereo not drawn)	-7
CN1Cc2c(ccc3c2OCO3)[C@@H]2[C@H]1c1cc3c(cc1C[C@@H]2O)OCO3	-11
CC(C)=CCCN1CCC(NC(=O)[C@](O)(c2ccccc2)C2CCCC2)CC1	-1
CCCC(C)n1[nH]c(=O)c2c1NC(=O)CSC2c1cccc([N+](=O)[O-])c1 (stereo not drawn)	-5
CCCCC/C=C\C/C=C\C/C=C\C/C=C\CCCC(=O)NCCO	16
CCCCC/C=C/C/C=C/C/C=C/C/C=C/CCCC(=O)NCCCC(=O)O	81*
O=C(Cn1cc(C(=O)c2ccccc2)c2ccccc21)NCC1CCCO1 (stereo not drawn)	-6
